Sampled rows, rich in hits. Any-hit rate of the full collection: about 1.2%.
PrP UTR inh: inhibition of PrP 5' UTR reporter expression; AID 488862, 2010; hit rate 0.35% among 340,000; cell-based PrP 5' UTR mRNA reporter, plate reader; inhibition, % (test concentration not listed); in the data active = inhibition above about 52%; also: 0 = median of the neutral control wells
BJeLR lethal: MLPCN primary cell-based screen for lethality selective to Ras in HRASV12 cells | BJeLR (HRASV12) viability, CellTiter-Glo ATP luminescence, 48 h | inhibition, % (no concentration beside the values) | hit rate 0.17% among 300,000; in the data active = inhibition above about 50%
PrPC TRFRET: inhibitors of human cell surface prion protein PrPC, primary screen, cell-based, TR-FRET; Major prion protein (Homo sapiens), P04156; TR-FRET read-out; inhibition, % at 13.8 µM; hit rate 0.43% among 370,000; AID 720596, 2013; in the data active = inhibition above about 24%; also: 0% = median of the test wells and 100% = reference compound wells
SARS 3CLpro inh: SARS-CoV 3CLpro protease inhibitors, primary screen, biochemical, quenched FRET. AID 1706, 2009. hit rate 0.14% among 290,000. inhibition, % at 6 µM. Replicase polyprotein 1ab (Severe acute respiratory syndrome coronavirus), P0C6X7. recombinant SARS-CoV 3CLpro, quenched FRET peptide cleavage; in the data active = inhibition above about 12%
SSB-PriA inh: inhibitors of Klebsiella pneumoniae PriA binding to SSB C-terminal tail, primary screen, biochemical, AlphaScreen. PriA–SSB C-terminal tail interaction (Klebsiella pneumoniae). AlphaScreen SSBct-PriA binding, biotinylated peptide. inhibition, % at 33 µM. hit rate 0.6% among 430,000. AID 1272365, 2023; in the data active = inhibition mostly above about 37%, no sharp cut-off; inactive = mostly below about 20%;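 also: plate controls were negative control peptide for no effect and reference peptide for full effect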
PrPC TRFRET cf: confirmation of inhibitors of cell surface human prion protein, confirmation, cell-based, TR-FRET | shares compounds with PrPC TRFRET | cell surface PrPC level | inhibition, % at 13.8 µM | hit rate 65% among 1,500 | AID 743200, 2013; in the data active = inhibition above about 25%
LD9 tox: cytotoxicity in LD9 cells, cytotoxicity control for cell surface PrPc inhibitor project, cell-based, luminescence, high throughput; inhibition, % at 13.8 µM; luminescence viability; hit rate 29% among 1,500; AID 743201, 2013; shares compounds with PrPC TRFRET; in the data active = inhibition above about 9.5%
* hit, by the source's call; · = no result shown.

SMILES	PrP UTR inh	BJeLR lethal	PrPC TRFRET	SARS 3CLpro inh	SSB-PriA inh	PrPC TRFRET cf	LD9 tox
CCCCOc1ccc(NC(=O)NCc2cc(-c3ccncc3)n(C)n2)cc1	·	·	·	·	-4	·	·
COC(=O)Cc1c(C)c2ccc(OCC(=O)N3CCCC(C)C3)c(C)c2oc1=O (stereo not given)	-8	-17	26*	-2	-4	38*	9
Cn1c(=O)c(C(=O)CSc2nncs2)c(N)n(Cc2ccccc2)c1=O	5	4	66*	-3	-1	65*	2
Cc1ccc(C(=O)Nc2nc(COc3ccccc3)cs2)s1	-18	12	30*	-3	-12	22	6
Fc1ccccc1N=C1NN=C(c2ccccc2)CS1	-67	2	11	4	14	·	·
COc1cc2ccccc2cc1C(=O)Nc1ccc(Cc2ccncc2)cc1	-50	0	30*	1	-2	16	19*
Cc1cc(C)c(S(=O)(=O)Nc2cccc(S(=O)(=O)N3CCOCC3)c2)c(C)c1	-11	0	27*	1	-6	18	-10
O=C(Nc1cc(S(=O)(=O)N2CCCCC2)ccc1Cl)c1ccccc1NS(=O)(=O)c1ccc(F)cc1	-1	51*	25*	8	-5	33*	25*
CCOC(=O)c1c2c(n(-c3ccc(OC)cc3)c1C)C(=O)C(=O)c1ccccc1-2	-43	·	·	·	4	·	·
Cn1nccc1C(=O)Nc1nc(-c2ccc(Cc3ccccc3)cc2)cs1	·	·	·	·	-7	·	·
CC1CN(c2ccc(Cl)cc2)c2nc3c(c(=O)[nH]c(=O)n3C)n2C1 (stereo not given)	0	-7	38*	-7	-18	2	-3
C=CCNC(=O)c1ccc(Cn2c(=S)[nH]c3cc4c(cc3c2=O)OCO4)cc1	-15	2	54*	-2	-27	35*	8
O=C(NCc1ccccc1Cl)C1CCC(CNS(=O)(=O)c2cccc3cccnc23)CC1 (stereo not given)	·	·	39*	·	·	50*	1
COc1ccccc1C(=O)NN=C(C)CC(=O)Nc1ccccc1NC(C)=O	·	·	·	·	-6	·	·
CC(=O)NC(c1ccc(C(C)C)cc1)c1ccc2cccnc2c1O (stereo not given)	33	35	26*	1	-2	28*	22*
Cc1cc(N2CCN(C)CC2)nc2ccc(NC(=O)CCC(=O)NCCC3=CCCCC3)cc12	-13	·	38*	-1	-5	-1	3
Cc1nc(-n2cccc2)sc1C(=O)NCC1CCCN1c1nc2ccccc2o1 (stereo not given)	·	·	·	·	6	·	·
COc1ccccc1Nc1nc(N)nc(CCl)n1	-31	-3	0	5	10	·	·
CCOC(=O)C1=C(c2ccccc2)NC(=O)NC1c1ccc(O)c(Cl)c1 (stereo not given)	-5	0	36*	4	10	49*	52*
COc1ccc2[nH]c3c(C)c4ccncc4c(C)c3c2c1	-2	101*	34*	-12	2	34*	42*
O=C(NCCCn1ccnc1)/C(=C/c1ccccc1)NC(=O)c1ccccc1	-5	-5	-9	-4	9	·	·
CC(=O)OCCNc1cc(N2CCN(C)CC2)c2noc3c2c1C(=O)c1ccccc1-3	-18	·	-80	-1	70	·	·
Cc1nn(Cc2ccc(C(=O)NN=Cc3ccncc3)o2)c(C)c1Cl	·	·	·	·	6	·	·
COc1cccc2cc(C(=O)N3CC[C@H](S(=O)(=O)Cc4ccco4)C3)oc12	·	·	·	·	-9	·	·
Cc1ccc(CSC(Nc2ccc(F)cc2)=C(C#N)C#N)cc1	-15	42	33*	10	-5	36*	25*
SMILES	PrP UTR inh	BJeLR lethal	PrPC TRFRET	SARS 3CLpro inh	SSB-PriA inh	PrPC TRFRET cf	LD9 tox
COc1cccc(C(NC(C)=O)c2ccc3cccnc3c2O)c1 (stereo not given)	31	22	41*	-2	55	33*	44*
C=C1C(=O)OC2CC3(C)OC3C3OC3C3=CC(OC3=O)C12 (stereo not given)	·	·	93*	·	·	80*	21*
Cc1cc2cc(CNC(=O)c3ccc(S(=O)(=O)N(C)C)cc3)ccc2n1C	5	-9	54*	3	11	36*	-4
CC(C)[C@@H](NC(=O)OC(C)(C)C)c1cc(C(=O)c2c(-c3ccccc3)[nH]c3ccccc23)c(N)s1	·	·	41*	·	·	30*	-10
CC(=O)O[C@@]12CO[C@@H]1C[C@@H](O)[C@@]1(C)C(=O)[C@H](O)C3=C(C)[C@@H](OC(=O)[C@H](O)[C@@H](NC(=O)c4ccccc4)c4ccccc4)C[C@@](O)([C@@H](OC(=O)c4ccccc4)C12)C3(C)C (stereo not given in full)	21	34	7	1	-8	·	·
O=C(Nc1ncc(S(=O)(=O)c2ccc([N+](=O)[O-])cc2)s1)c1cc(Cl)ccc1[N+](=O)[O-]	·	·	·	·	11	·	·
Cc1ccc(-c2cc3c(=O)n(Cc4nc(-c5ccccc5Cl)no4)ccn3n2)cc1C	·	·	·	·	4	·	·
CCOC(=O)c1c(NC(=O)COc2ncnc3ccccc23)sc(C(C)=O)c1C	-10	-12	29*	4	-13	36*	1
CN1/C(=C\C(=S)NC(=O)c2cccc(Br)c2)C(C)(C)c2ccccc21	-18	2	25*	1	19	30*	16*
CC(=O)NC(c1cccc([N+](=O)[O-])c1)c1ccc2cccnc2c1O (stereo not given)	31	35	40*	6	2	37*	38*
COc1ncc(NC(=O)Nc2cccc(F)c2C)c(OC)n1	·	·	·	·	-5	·	·
NC(=O)c1cc(NC(=O)CCc2nc3ccccc3s2)cc(C(N)=O)c1	0	-8	37*	5	9	31*	5
CCCCNC(=O)CSc1nc(CCC)nc2ccccc12	-14	8	46*	2	-18	59*	-6
CC1CC(C)CC(C)C(O)C(C#N)=CC=CCC(C2CCCC2C(=O)O)OC(=O)CC(O)C(C)C1 (stereo not given)	51	·	87*	·	-6	98*	51*
CCn1c([C@H](Cc2ccccc2)NC(=O)c2ccccc2)nc2ccccc21	·	·	·	·	-17	·	·
NC(=O)C1CCN(C(=O)c2ccsc2)CC1	·	·	·	·	-5	·	·
CC(=O)N1c2ccc(S(=O)(=O)N3CCCC(C(=O)Nc4ccc(F)cc4)C3)cc2CC1C (stereo not given)	-2	14	35*	-3	-10	39*	16*
C[C@@H]1C[C@H]2O[C@@H]2/C=C\C=C\C(=O)Cc2cc(O)cc(O)c2C(=O)O1	·	·	81*	·	·	48*	61*
NC(=NOC(=O)c1cccc(F)c1)c1ccccn1	·	·	·	·	9	·	·
CCc1nc(SCC(=O)NNC(=O)C(C)C)c2ccccc2n1	-5	-14	104*	-1	-14	114*	-8
O=C(Nc1ccc(N2CCCCC2)c(Cl)c1)c1ccc(N2CCOCC2)c([N+](=O)[O-])c1	-17	-1	-2	3	14	·	·
S=c1nc(-c2ccccc2)n(CCCn2ccnc2)c2c1CCCC2	-9	-9	47*	2	-14	46*	-2
CCOC(=O)C1CCN(C(=O)C(=O)c2cn(CC(=O)N3CCCCCC3)c3ccccc23)CC1	5	-4	26*	-1	7	22	-10

Bioassay records as filed in PubChem BioAssay.
